Each structure is given as a SMILES string. The panel holds about 83,000 compounds, 20% with a hit somewhere; the sample as a whole holds those more often.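 Note: values are percent growth. 100 is the growth of untreated cells, values between 100 and 0 indicate rising inhibition; between -100 and 0 indicates cell death.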 A number with no mark means an inactive call. Active and inactive are the calls of the source. The calls were made as follows: active = growth percent below 10; inactive = the rest.

Our source for the growth values is PubChem BioAssay (NCI).

Test systems include SK-MEL-2 melanoma; EKVX NSCLC; SN12C renal; UO-31 renal; TK-10 renal; ACHN renal; CAKI-1 renal; A498 renal; CCRF-CEM leukemia; MOLT-4 leukemia; RPMI-8226 leukemia; OVCAR-8 ovarian; OVCAR-5 ovarian; OVCAR-4 ovarian; SK-OV-3 ovarian; IGROV1 ovarian; OVCAR-3 ovarian; HS 578T breast; NCI/ADR-RES ovarian; SR leukemia.
Assay in all cases: NCI-60 one-dose screen, 48 h (100 = growth as untreated, 0 = no growth, -100 = all killed)
What all share (conditions): 10 µM unless noted

On to `O=C1CC(=NCC(=O)n2c(-c3ccccc3)nc3ccccc32)NN1`, for which the growth was 98.7% in the assay on SK-MEL-2 melanoma; 77.5% in the assay with EKVX NSCLC; 99% in the assay on SN12C renal; 69.3% with UO-31 renal; 155% in the assay on TK-10 renal; 93.3% with ACHN renal. For the same compound, the growth was 75.9% in the assay on CAKI-1 renal; 56.1% in the assay with A498 renal; 107% with CCRF-CEM leukemia; 103% in the assay with MOLT-4 leukemia; 104% with RPMI-8226 leukemia; 102% with OVCAR-8 ovarian. Moreover, the growth in the assay with OVCAR-5 ovarian is 99.9%; with OVCAR-4 ovarian, 97.5%; with SK-OV-3 ovarian it was 84.8%; with IGROV1 ovarian, 77.2%; with OVCAR-3 ovarian, 103%; with HS 578T breast it was 103%. In the assay with NCI/ADR-RES ovarian, the growth is 99.5%.
For the compound `Cc1cc(C)c2nc3nc(C)cc(C)c3c(N)c2c1`, the growth with SK-MEL-2 melanoma was 30.4%; in the assay on EKVX NSCLC, 28.1%; in the assay on SN12C renal, 24.9%; in the assay on UO-31 renal, -1.17% (active); in the assay on TK-10 renal it was 41.4%; in the assay on ACHN renal, 5.3% (active). Besides, the growth in the assay with CAKI-1 renal is 10.4%; with A498 renal, 47%; in the assay with CCRF-CEM leukemia, 42.3%; in the assay on MOLT-4 leukemia, -18.6% (active); in the assay on RPMI-8226 leukemia, -13.5% (active); in the assay on OVCAR-8 ovarian, 45.3%. Further, the growth in the assay with OVCAR-5 ovarian is 28.7%; in the assay with OVCAR-4 ovarian, 33.6%; with SK-OV-3 ovarian it was 25.4%; in the assay on OVCAR-3 ovarian it was 26.5%; in the assay with HS 578T breast, 24.3%; in the assay with NCI/ADR-RES ovarian, 30.9%.
As to `COc1ccc(C2Nc3c(c(C(C)(C)C)nn3-c3ccccc3)C(=O)CS2)cc1` (stereo unspecified), the growth with SK-MEL-2 melanoma is 98.8%; in the assay with EKVX NSCLC, 93.9%; with SN12C renal it was 99.8%; in the assay on UO-31 renal, 72%; in the assay with TK-10 renal, 100%; in the assay on ACHN renal, 99.9%. The growth with CAKI-1 renal is 81.9%; with A498 renal, 113%; with CCRF-CEM leukemia, 83.9%; in the assay with MOLT-4 leukemia, 75.7%; with RPMI-8226 leukemia, 82.7%; with OVCAR-8 ovarian, 98.4%. The growth is 108% in the assay on OVCAR-5 ovarian; 114% in the assay with OVCAR-4 ovarian; 106% in the assay with SK-OV-3 ovarian; 84.3% in the assay on IGROV1 ovarian; 101% with OVCAR-3 ovarian; 118% in the assay with HS 578T breast. Also, the growth with NCI/ADR-RES ovarian is 94.8%.
With `CN1CCN(Cc2ccc(NC(=O)c3cncc(C#Cc4cncn5ccnc45)c3)cc2C(F)(F)F)CC1`, the growth with SK-MEL-2 melanoma is 24.2%; with EKVX NSCLC, 86.6%; with SN12C renal it was 31.3%; with UO-31 renal, 44%; with TK-10 renal it was 94.2%; in the assay on ACHN renal it was 37.8%. Besides, the growth is 89.2% in the assay with CAKI-1 renal; 36% in the assay on CCRF-CEM leukemia; 82.9% in the assay with MOLT-4 leukemia; 40.8% in the assay on SR leukemia; 54.9% with RPMI-8226 leukemia; 68.8% in the assay with OVCAR-8 ovarian. The growth in the assay on OVCAR-5 ovarian is 48.4%; in the assay on OVCAR-4 ovarian, 48.5%; with SK-OV-3 ovarian it was 88.9%; in the assay on IGROV1 ovarian it was 20.4%; in the assay on OVCAR-3 ovarian, 83.8%; in the assay on HS 578T breast, 69.6%. For the same compound, the growth in the assay with NCI/ADR-RES ovarian is 93.6%.
`CC1=CC(C)(C)Nc2ccc(Cc3ccc4c(c3)C(C)=CC(C)(C)N4)cc21`: the growth in the assay on SK-MEL-2 melanoma was 90.6%; in the assay on EKVX NSCLC it was 81.4%; in the assay with SN12C renal, 97.1%; in the assay with UO-31 renal, 77.8%; in the assay with TK-10 renal, 112%; with ACHN renal, 93.8%. Also, the growth was 73.6% with CAKI-1 renal; 109% in the assay with A498 renal; 82.9% with MOLT-4 leukemia; 118% in the assay on SR leukemia; 96.9% in the assay on OVCAR-8 ovarian; 89.7% in the assay on OVCAR-5 ovarian. Further, the growth is 72.2% in the assay with OVCAR-4 ovarian; 105% in the assay with SK-OV-3 ovarian; 92.7% in the assay with IGROV1 ovarian; 97.4% in the assay on OVCAR-3 ovarian; 103% in the assay on HS 578T breast; 100% with NCI/ADR-RES ovarian.
On to `COc1cccc(-c2nn(C(C)(C)C)cc2-c2ccnc(NCCCNS(=O)(=O)c3cccc4ccccc34)c2)c1`, for which the growth in the assay on SK-MEL-2 melanoma is 111%; with EKVX NSCLC, 98.9%; with SN12C renal it was 103%; with UO-31 renal it was 91.1%; with TK-10 renal, 101%; with ACHN renal, 107%. Moreover, the growth was 96.6% with CAKI-1 renal; 76.9% in the assay with A498 renal; 102% in the assay with CCRF-CEM leukemia; 104% with MOLT-4 leukemia; 103% with RPMI-8226 leukemia; 103% in the assay with OVCAR-8 ovarian. Also, the growth in the assay on OVCAR-5 ovarian was 104%; with OVCAR-4 ovarian, 101%; in the assay with SK-OV-3 ovarian, 110%; in the assay on IGROV1 ovarian, 110%; with OVCAR-3 ovarian, 108%; in the assay with HS 578T breast it was 101%. Besides, in the assay on NCI/ADR-RES ovarian, the growth was 101%.
In the case of `O=C(/C=C/c1cccc(Cl)c1)c1ccc(O)c(CN2CCN(c3cc4c(cc3F)c(=O)c(C(=O)O)cn4C3CC3)CC2)c1`, the growth with SK-MEL-2 melanoma was 53.7%; with EKVX NSCLC, 55.7%; with SN12C renal it was 18.9%; in the assay on UO-31 renal, 21.5%; in the assay with TK-10 renal it was 48.1%; with ACHN renal it was 27.7%. Moreover, the growth is 44.6% with CAKI-1 renal; 25.9% with A498 renal; 25.1% with CCRF-CEM leukemia; 59.9% with MOLT-4 leukemia; 4.11% (active) in the assay on RPMI-8226 leukemia; 20.6% in the assay with OVCAR-8 ovarian. For the same compound, the growth with OVCAR-5 ovarian was 52.6%; in the assay with OVCAR-4 ovarian it was 79.5%; with SK-OV-3 ovarian, 79.8%; in the assay on IGROV1 ovarian, 48%; in the assay on OVCAR-3 ovarian, 40.8%; with HS 578T breast, 41.3%. In the assay on NCI/ADR-RES ovarian, the growth is 60.5%.
